Assay results from PubChem BioAssay AID618 (Sanford-Burnham Center for Chemical Genomics, 2007).
The campaign covered roughly 87,000 compounds. About 540 (0.62%) were called active. How the calls were made is not given here. Shown is part of a subset that was picked to be rich in actives. Measured potencies and affinities stand elsewhere.

Experiment: inhibitors of MT1-MMP promoter transcription, cell-based, luciferase reporter, luminescence (AID 618);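 further: actives suppress MT1-MMP promoter-driven transcription so potencies describe inhibitors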
Details: MT1-MMP promoter luciferase reporter cells

| Compound | outcome |
| --- | --- |
| Cc1cc(/C=c2/sc3nc4ccccc4n3c2=O)c(C)n1-c1ccccn1 | active |
| O=C(Nc1ccc(Cc2ccncc2)cc1)c1ccc(S(=O)(=O)N2CCOCC2)cc1 | inactive |
| CCOC(=O)C(N)CSC1CC(=O)N(c2ccc(C(=O)OC)cc2)C1=O (stereo not drawn) | inactive |
| CCCC1=Nc2cc(C(=O)NCCCOC(C)C)ccc2Sc2ccccc21 | inactive |
| CC1CC(C)(C)NC(=O)O1 (stereo not drawn) | inactive |
| O=C1/C(=C/c2ccccc2)CCCc2ccccc21 | inactive |
| O=C(NCc1ccccc1)C(c1cccnc1)N(Cc1ccco1)C(=O)c1ccccn1 (stereo not drawn) | inactive |
| COCCn1c(SCC(=O)N2CCC(C)CC2)nc2ccccc2c1=O | inactive |
| COc1ccc(CNC(=O)c2ccc3c(c2)N(C)C(=O)CS3=O)cc1 (stereo not drawn) | inactive |
| COC(=O)Cn1c(C)c(C#N)c2ccccc21 | inactive |
| O=C(NCCOc1nc(N2CCOCC2)nc(N2CCOCC2)n1)Nc1ccc(Cl)cc1 | inactive |
| CN(C)c1ccc(N/C=C/C(=O)C(C)(C)C)cc1 | inactive |
| O=C1c2ccccc2C(=O)c2c1oc(C(F)(F)F)c2C(=O)c1ccccc1 | inactive |
| CN(C)CCCN1c2ccccc2Sc2ccc(Cl)cc21 | inactive |
| CCOC(=O)c1[nH]c(C)c(C(=O)N2CCc3ccccc32)c1C | active |
| N#Cc1nc(-c2ccc(OCc3ccc(Cl)cc3)cc2)oc1N1CCC(C(N)=O)CC1 | inactive |
| O=C(O)c1ccccc1NC(=O)C1CCCO1 (stereo not drawn) | inactive |
| O=S(=O)(Nc1nnc(-c2ccccc2)s1)c1ccc(Cl)cc1 | inactive |
| COc1ccc(NC(=O)NC(C)(C(F)(F)F)C(F)(F)F)cc1 | inactive |
| Cc1nn2cc(-c3ccc(-c4ccccc4)cc3)nc2s1 | active |
| O=C(CSc1nnc(Cc2cccs2)n1Cc1ccco1)Nc1ccc(Cl)cc1Cl | inactive |
| CCOC(=O)c1ccc2nc(NC(=O)c3cccs3)sc2c1 | inactive |
| O=C(NCc1cccs1)c1cc(-c2cccc(Cl)c2)on1 | inactive |

| Compound | outcome |
| --- | --- |
| CC(C)Cc1nnc(NC(=O)CCN2C(=O)c3ccccc3C2=O)s1 | inactive |
| CC(=O)c1cnc2cc(-c3ccc(Cl)cc3)nn2c1C | inactive |
| Cc1c(C(=O)Nc2ccccn2)oc2ccccc12 | inactive |
| O=C(CC(=O)c1cc(Cl)ccc1O)c1ccccc1 | inactive |
| O=C(Nc1ccc(N2C(=O)C3C4C=CC(C4)C3C2=O)cc1)Nc1nncs1 (stereo not drawn) | inactive |
| O=C(c1cc(-c2ccc(F)cc2)on1)N1CCCC1 | inactive |
| CC1(C)CC(=O)c2cc(C(=O)NC3CCSC3=O)c(=O)n(-c3ccccc3)c2C1 (stereo not drawn) | inactive |
| Cc1ccc(-n2nc(C)c3c(C)cc(=O)[nH]c32)cc1 | inactive |
| COc1ccc(C(=O)Nc2c(F)c(F)c(F)c(F)c2F)c(OC)c1 | inactive |
| COc1ccc(-c2cn3cc(C)ccc3n2)cc1OC | inactive |
| N#CC1(Nc2ccccc2)C(=O)Nc2ccccc21 (stereo not drawn) | inactive |
| Cn1c(SCc2cnc(-c3ccccc3)s2)nnc1C1COc2ccccc2O1 (stereo not drawn) | inactive |
| COc1cc(OC)cc(-c2nc3cc(C)ccc3o2)c1 | inactive |
| c1ccc(-c2noc(-c3ccc4ccccc4c3)n2)cc1 | active |
| O=C(Nc1nccs1)c1ccc(COc2ccccc2Br)o1 | inactive |
| Cc1ccc(-c2cc(NC(=O)CCl)n(-c3ccccc3)n2)cc1 | inactive |
| COCCn1cc(C(=O)NCCCN2CCC(C)CC2)c2c3ccccc3n(C)c2c1=O | inactive |
| Cc1ccsc1C(=O)N1CC(=O)Nc2ccccc21 | inactive |
| CNc1cc(C)nc(-n2nc(C)cc2C)n1 | inactive |
| c1c2c(cc3sc(N4CCOCC4)nc13)OCO2 | inactive |
| O=C(Nc1nc2ccccc2[nH]1)c1ccc(F)cc1 | active |
| CCc1ccc2[nH]c(=O)c(C(c3nnnn3Cc3ccccc3)N3CCOCC3)cc2c1 (stereo not drawn) | inactive |
| COc1cccc(-c2cn3nc4c(nc3n2)CCCC4)c1 | active |

| Compound | outcome |
| --- | --- |
| COc1ccc(Nc2cc(C)nc3nc(C)nn23)cc1Cl | inactive |
| Cc1ccc(-c2nn(CC(=O)NCc3cc(-c4nn(C)c(=O)c5ccccc45)ccc3C)c(=O)c3ccccc23)cc1 | inactive |
| OCCNc1nc(Nc2ccccc2)nc2ccccc12 | inactive |
| O=S(=O)(c1ccc2c(c1)nc(COc1ccc(Cl)cc1)n2CC1CCCO1)N1CCOCC1 (stereo not drawn) | active |
| C#CC[N+]1(CC#Cc2ccccc2)CCOCC1 | inactive |
| COc1cc(/C=N/NC(=O)CCc2c(C)n[nH]c2C)ccc1O | inactive |
| O=C(CSC1=NCCS1)N1CCOCC1 | inactive |
| CC(=O)N1CCc2cc(S(=O)(=O)CCC(=O)O)ccc21 | inactive |
| Cc1cc2nc(-c3cccc(NC(=O)c4ccc(Br)o4)c3C)oc2cc1C | inactive |
| CCC(C)NCC(=O)Nc1ccc(-c2nc3cc(NC(=O)CNC(C)CC)ccc3o2)cc1 (stereo not drawn) | inactive |
| COc1ccc(NC(=O)CN(C2CCCCC2)S(C)(=O)=O)cc1OC | inactive |
| O=C(O)c1cnn(-c2ccccc2)c1-n1cccc1 | inactive |
| C=CCn1c(SCc2c(C)noc2C)nc2ccccc2c1=O | active |
| COc1cc(C)c(C(C)C)cc1S(=O)(=O)n1cnc(C)c1 | active |
| c1ccc(-n2nnc3c(N4CCOCC4)ncnc32)cc1 | active |
| CCOC(=O)c1c(NC(=O)CCl)sc(C(=O)N(CC)CC)c1C | active |
| CCOc1cccc(CNn2cnnc2)c1OCc1ccccc1 | inactive |
| Cc1nc(NC(=O)c2cc3c(s2)CCCCC3)sc1C(=O)N(C)C | inactive |
| Cc1noc(C)c1CSc1nc2ccccc2c(=O)n1-c1ccccc1 | inactive |
| Cc1nnc(Sc2nc(Sc3nnc(C)s3)nc(N3CCN(C)CC3)n2)s1 | active |
| O=C(Cn1c(NCCO)nc2ccccc21)c1cccs1 | inactive |
| COc1ccc(OCc2cccc(C(=O)Nc3cc(C)on3)c2)cc1 | inactive |
| CCSc1nnc(NC(=O)CSc2nc3c(c(=O)n2C)SC(C)C3)s1 (stereo not drawn) | inactive |

| Compound | outcome |
| --- | --- |
| CCCCOC(=O)c1ccc(NC(=O)CSc2nncn2C)cc1 | active |
| Cc1cc(N2CCOCC2)nc(SCC(=O)c2ccccc2)n1 | inactive |
| CCC1=Nc2cc(C(=O)NCCCOC)ccc2Sc2ccccc21 | active |
| c1c2c(cc3sc(N4CCCCC4)nc13)OCCO2 | active |
| Nc1nonc1N1CCCCC1 | inactive |
| COc1ccccc1C1/C(=C(/O)c2ccc(Cl)cc2)C(=O)C(=O)N1CCN1CCOCC1 (stereo not drawn) | inactive |
| CC(=O)Nc1ccc(N/C=C/C(=O)c2ccco2)cc1 | inactive |
| Cc1cc(/C=N/n2cnnc2)c(C)n1-c1ccc(OCc2ccc(Cl)cc2)cc1 | inactive |
| Brc1ccc(-c2ncc(-c3ccccc3)cn2)cc1 | inactive |
| COC(=O)[C@H](C)NC(=O)Nc1ccccc1F | inactive |
| COc1ccc(OC)c(C2c3c(oc4ccccc4c3=O)C(=O)N2CCCN(C)C)c1 (stereo not drawn) | inactive |
| COc1ccc2[nH]c3nc(SCc4nnc(-c5ccc(C)cc5)o4)nnc3c2c1 | inactive |
| O=C(Nc1ccccc1)N1CCc2ccccc21 | inactive |
| COc1ccc(-n2nnnc2S(=O)(=O)CC(=O)N2CCCCC2)cc1 | active |
| COc1cccc(C(=O)Nc2ccccc2)c1 | inactive |
| Cc1ccc2c(c1)c1c3n2CCN(C(=O)Cn2c(-c4ccccc4)noc2=O)C3CCC1 (stereo not drawn) | inactive |
| C/C(=C1\SC(N2CCOCC2)=NC1=O)c1ccc(C)cc1 | inactive |
| COC(=O)c1ccccc1NC(=O)Cn1c(=O)oc2ccc(Cl)cc21 | inactive |
| O=C(O)c1c2c(nc3ccc(F)cc13)CCC2 | inactive |
| COCCOC(=O)c1[nH]c2c(c1C)C(=O)CC(c1ccc(F)cc1)C2 (stereo not drawn) | inactive |
| CCc1nnc(NC(=O)CSc2nccn2-c2cccc(C)c2C)s1 | inactive |
| CCn1ncc(Br)c1C(=O)Nc1ccc(Cl)cn1 | inactive |
| O=C(Nc1ccc(NC(=O)C2CC2)nc1)c1ccco1 | inactive |

| Compound | outcome |
| --- | --- |
| CCn1c(=O)c2c3c(sc2n(C)c1=O)CCC3 | inactive |
| c1ccc2c(c1)c1c3n2CCNC3CCC1 (stereo not drawn) | inactive |
| COc1ccc2nc(-c3ccccc3)[nH]c2c1 | active |
| O=C(O)c1cccc(COc2ccccc2Cl)c1 | active |
| CC1=CC(=C2C(=O)c3ccccc3C2=O)C=C(C)O1 | inactive |
| O=C(CC1CCS(=O)(=O)C1)NC1CCCCC1 (stereo not drawn) | inactive |
| Cc1ccc2c(c1)CCCN2C(=O)C1CCCO1 (stereo not drawn) | inactive |
| CN(C)c1ccc(N/C=C/C(=O)c2ccc(F)cc2)cc1 | active |
| COc1ccc(CCNS(=O)(=O)c2ccc(N3CCCC3=O)cc2)cc1 | inactive |
| CCN(CC)C(=O)C1CCCN(Cc2cccc(F)c2)C1 (stereo not drawn) | inactive |
| CC(=O)c1ccc(NC(=O)CSc2nnc(NC(=O)CN3CCOCC3)s2)cc1 | inactive |
| Cc1ccnn1CC(=O)N/N=C/c1ccco1 | inactive |
| CCc1nnc(NC(=O)CN2C(=O)c3ccccc3S2(=O)=O)s1 | inactive |
| COC(=O)c1ccccc1NC(=O)c1ccc(-c2cccc(Cl)c2)o1 | inactive |
| CN=Cc1c(NC)nc2c(C)cccn2c1=O | inactive |
| O=C(c1cc(-c2ccc(Cl)cc2Cl)on1)N1CCN(C(=O)c2ccco2)CC1 | inactive |
| O=C(O)c1ccccc1C(=O)N1CCN(c2cccc(Cl)c2)CC1 | inactive |
| Cc1ccc(N(C(C)C(=O)N2CCC(C)CC2)S(C)(=O)=O)cc1C (stereo not drawn) | inactive |
| O=C(Nc1ccncc1)C1COc2ccccc2O1 (stereo not drawn) | inactive |
| CCCCc1ccc(Nc2nc(CCC)cc(=O)[nH]2)cc1 | inactive |
| Cc1ccc(Cl)cc1NC(=O)CCC(=O)Nc1cc(Cl)ccc1C | inactive |
| O=C(CSc1ccccc1)Nc1ccncc1 | inactive |
| O=C(NCc1ccc2c(c1)OCO2)c1ccccn1 | inactive |

| Compound | outcome |
| --- | --- |
| Cc1ccc(CNCc2cc3c(C(C)(C)C)nn(-c4ccccc4)c3[nH]c2=O)cc1 | inactive |
| CCOC(=O)c1ccc(S(=O)(=O)N2CCN(CC3CC=CCC3)CC2)cc1 (stereo not drawn) | inactive |
| O=C(O)CCCn1c(=O)[nH]c2ccccc2c1=O | inactive |
| COc1ccccc1-c1cc(C(F)(F)F)nc(S(=O)(=O)CCCC(=O)N2CCCCC2C)n1 (stereo not drawn) | inactive |
| CCC(OC(=O)c1cc2sccc2n1C)C(=O)NCC1CCCO1 (stereo not drawn) | inactive |
| c1ccc(NC2=Nc3ccccc3CC2)cc1 | inactive |
| Cc1nc(-c2cccc(N)c2)cs1 | inactive |
| Cc1ccc(-c2nc(-c3cccnc3)no2)cc1 | inactive |
| Cc1c(C(=O)OCC(C)C)[nH]c2c1C(=O)CC(c1ccco1)C2 (stereo not drawn) | active |
| NC(=O)C1(N2CCCCC2)CCN(c2nc(-c3ccccc3)cs2)CC1 | inactive |
| COc1ccc(C2C(C#N)=C(C)NC3=C2C(=O)c2ccccc23)cc1 (stereo not drawn) | inactive |
| CC1CCCCC1NC(=O)C1CCN(S(=O)(=O)N2CCC3(CC2)OCCO3)CC1 (stereo not drawn) | inactive |
| COc1cc(CN2CCN(S(=O)(=O)c3ccc(F)cc3)CC2)cc(OC)c1OC | inactive |
| NCCCCCc1nnc(SCc2cccc(Cl)c2)o1 | inactive |
| Cc1ccc(C(=O)N2c3ccccc3N(Cc3ccccc3)C(=O)C2(C)C)cc1 | inactive |
| COc1ccc(C(=O)N2CCN(c3cccc(Cl)c3)CC2)c(OC)c1 | inactive |
| Cc1ccc(C)c(CN2C(=O)C3(OCCCO3)c3ccccc32)c1 | inactive |
| O=C(O)C1C2C=CC(C2)C1C(=O)N1CCc2ccccc21 (stereo not drawn) | inactive |
